Measured values reported in PubChem BioAssay (Tox21).
Several values for one entry are separate records, joined by “and”; a condition that tells them apart may be missing. Equal values may be shown once. Records with an inconclusive call do not appear. Unmarked numbers belong to inactive results. Activity calls are given as the source filed them. Calls follow the shape of the dose curve; as a rule, active = well fitted cell-killing curve with a large enough effect in the repeat runs; inconclusive = weak or mixed curves, or effect the other way; inactive = no such curve, though single readings can be large or run the other way.

Test: qHTS assay for identifying genotoxic compounds that show differential cytotoxicity against isogenic chicken DT40 cell lines with known DNA damage response pathways - wild type cell line (AID 743012); also: nearly all actives have a fitted effect of over 60% in size
Settings: DT40 wild type chicken cells viability, CellTiter-Glo, 40 h; series mostly up to 68.4 µM; activity change, negative = cytotoxicity: at the top concentration
Text: U.S. Tox21 Program National Center for Advancing Translational Sciences [NCATS] NIH Chemical Genomics Center [NCGC] U.S. Environmental Protection Agency [EPA] National Institutes of Environmental Health Sciences [NIEHS] National Toxicology Program [NTP] U.S. Food and Drug Administration [FDA] Tox21 Assay Overview: DNA repair pathways play a critical role in cellular homeostasis by repairing DNA damage induced by endogenous processes and xenobiotics. Isogenic chicken DT40 cell lines deficient in different DNA repair pathways can be used to identify genotoxic compounds and aid in characterizing the nature of the DNA damage induced. Two DNA repair-deficient cell lines with disrupted genes, Rad54/Ku70 or Rev3, were used to screen the Tox21 10K compound library. Possible genotoxicity was based on the presence of a significant increase in cytotoxicity in one or more of the DNA repair-deficient cell lines compared to that observed in the parental DNA repair-proficient cell line. CellTiter Glo viability assay (Promega, Madison, WI) was used to measure cell viability in these cells after compound treatment. This assay includes the data from the wild type cell line.
Tox21 Assay Protocol Summary: 300 DT40 wild type cells in 5 uL/well were dispensed into white, solid-bottom 1536-well plates using a Multidrop Combi (ThermoFisher Scientific, Waltham, MA) dispenser. After the assay plates were incubated at 37 C/5% CO2 for approximately 0.5 hour, 23 nL of compounds dissolved in DMSO, positive controls or DMSO only was transferred into the assay plate by a pintool work station (Kalypsys, San Diego, CA). The assay plates were incubated at 37 C/5% CO2 for 40 hours. After 5 uL per well of CellTiter-Glo reagent was added into each well of the assay plates, the plates were incubated for 30 min at room temperature and the luminescence intensity of the plates was measured using a ViewLux (PerkinElmer, Shelton, CT) plate reader.
% is scaled to controls: 0 for no effect and ±100 for the full control effect; potency is read from the fitted curve at half-maximal effect.

Compound | activity change, negative = cytotoxicity | Potency
CCCCN1C=CN(C)C1 | 12.3% [at 31.4 µM] | 
CC(=O)c1cnccn1 | 30% [at 95 µM] | 
C=CCCC(=O)O | 8.38% | 
NC(=O)N1c2ccccc2CC(=O)c2ccccc21 |  | 5.96 µM (active)
C=C(C)C(=O)OCC1CCCO1 (stereo not given) | -3.65% | 
C[C@H]1[C@H](NC(=O)/C(=N/OC(C)(C)C(=O)O)c2csc(N)n2)C(=O)N1S(=O)(=O)O (stereo in doubt) | 0.438% [at 31.4 µM] | 
COC(=O)C1=C(C)NC(C)=C(C(=O)OC(C)C)C1c1cccc2nonc12 (stereo not given) | -24.4% [at 31.4 µM] | 
CC(=O)Oc1cccc(C)c1 | 0.924% | 
CC(C)C[C@@H](N)C(=O)O | -6.38% | 
CNCCO | 23.9% | 
CO[Si](C)(OC)c1ccccc1 | 25.7% | 
O=C(O)c1cc(C(=O)O)cc(C(=O)O)c1 | 0.527% [at 95 µM] | 
CCN1C=CN(C)C1C (stereo not given) | -4.59% [at 95 µM] | 
c1ccc(Cc2ccccc2)cc1 | 8.27% | 
Cc1nc2ccc(CN(C)c3ccc(C(=O)N[C@@H](CCC(=O)O)C(=O)O)s3)cc2c(=O)[nH]1 |  | 3.8 nM (active) and 7.5 nM (active)
FB(F)F | -5.95% [at 95 µM] | 
CC(C)COC(=O)c1ccc(N)cc1 | 6.75% | 
CC(=O)NC(=O)c1ccccc1O | 13.7% | 
CC(=O)Nc1ccc(OCC(O)CNC(C)C)cc1 (stereo not given) | 0.391% | 
O=C(c1ccccc1O)c1ccccc1O | -0.02% | 

Compound | activity change, negative = cytotoxicity | Potency
Clc1cc(Cl)cc(Cl)c1 | 11.1% | 
Cc1ncc([C@@H](CCCCCCc2ccc3c(n2)NCCC3)CC(=O)O)cn1 | -1.07% | 
CC(C)(N)C#N | 18.8% [at 95 µM] | 
CCC(C(=O)NC(=O)NC(C)=O)c1ccccc1 (stereo not given) | 6.61% | 
CC12CCC(C(=O)C1=O)C2(C)C (stereo not given) | 13% [at 95 µM] | 
CN1[C@@H]2CC[C@H]1CC(OC(=O)C(O)c1ccccc1)C2 (stereo not given in full) |  | inactive
CC(C#N)(CCC(=O)O)N=NC(C)(C#N)CCC(=O)O (stereo not given) | 17.3% | 
O=C(CO)[C@@H](O)[C@H](O)[C@@H](O)CO | 5.33% | 
CCN[C@H]1C[C@H](C)S(=O)(=O)c2sc(S(N)(=O)=O)cc21 | 2.8% | 
CCO[Si](OCC)(OCC)c1ccccc1 | 8.08% | 
CCCCc1nc(Cl)c(CO)n1Cc1ccc(-c2ccccc2-c2nn[nH]n2)cc1 | -3.95% | 
CCOc1ccccc1OCC | -2.29% | 
C1CCC2(CCCCO2)OC1 | 24% | 
CCCCCCCCCCOc1cc2c(=O)c(C(=O)OCC)c[nH]c2cc1OCC | 9.3% | 
O=C(CO)[C@@H](O)[C@H](O)[C@H](O)CO |  | inactive
CC1=CC(=O)[C@H]2C[C@@H]1C2(C)C | 10.8% | 
CN(C)CCCN(C)CCCN(C)C | 3.89% | 
CCCCCC(=O)OCCc1ccccc1 | 0.478% | 
COc1ccccc1OCC1CNC(=O)O1 (stereo not given) | 7.34% | 
COc1c(N2CCNC(C)C2)c(F)cc2c(=O)c(C(=O)O)cn(C3CC3)c12 (stereo not given) | 20.4% | 
